In PubChem BioAssay AID1159580 (chemical genetic matrix, 2015):
Values joined by “and” are separate entries in the source; they are usually repeats but may differ in a detail not shown here. Equal values may be shown once. The whole screen tested about 5,500 compounds, of which about 2,000 (36%) were called active. Roughly 18% stayed inconclusive and do not appear here. Rule as the data show it: active = normalized growth mostly below about 0.91 (no sharp cut-off); inconclusive = no clear call, values can overlap the other calls; inactive = mostly above about 0.92. Some of the results follow.

Test: chemical genetic growth profiling, strain panel (AID 1159580);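 also: tested at 20 µM; growth read once vehicle control cultures reached saturation at 30 °C; 1 = growth at the plate median or of vehicle wells; lower values mean less growth of the strain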
Settings: S. cerevisiae deletion strains, growth OD

Measured: normalized growth

CCOC(=O)[C@H](CCc1ccccc1)N[C@@H](C)C(=O)N1Cc2ccccc2C[C@H]1C(=O)O
inactive: locus YAL021C, strain ccr4, stronger effect = lower value 0.993 | locus YAL026C, strain drs2, stronger effect = lower value 0.981 | locus YAL030W, strain snc1, stronger effect = lower value 1 | locus YBL061C, strain skt5, stronger effect = lower value 0.99 | locus YBR009C, strain hhf1, stronger effect = lower value 1.02 | locus YBR021W, strain FUR4, stronger effect = lower value 1.01 | locus YBR023C, strain chs3, stronger effect = lower value 0.984 | locus YBR171W, strain sec66, stronger effect = lower value 0.997 | locus YBR229C, strain ROT2, stronger effect = lower value 1 | locus YBR231C, strain swc5, stronger effect = lower value 1 | locus YBR279W, strain paf1, stronger effect = lower value 0.98 | locus YCL011C, strain gbp2, stronger effect = lower value 0.998 | locus YCL016C, strain dcc1, stronger effect = lower value 0.963 | locus YCL029C, strain bik1, stronger effect = lower value 1.01 | locus YCL061C, strain MRC1, stronger effect = lower value 1.01 | locus YCL069W, strain vba3, stronger effect = lower value 0.986 | locus YCR088W, strain abp1, stronger effect = lower value 1 | locus YDL005C, strain med2, stronger effect = lower value 1.01 | locus YDL035C, strain GPR1, stronger effect = lower value 1.02 | locus YDL040C, strain nat1, stronger effect = lower value 1 | locus YDL074C, strain BRE1, stronger effect = lower value 0.996 | locus YDL101C, strain DUN1, stronger effect = lower value 1.01 | locus YDL134C, strain PPH21, stronger effect = lower value 1 | locus YDL185W, strain tfp1, stronger effect = lower value 1.01 | locus YDL192W, strain arf1, stronger effect = lower value 1.01 | locus YDR001C, strain nth1, stronger effect = lower value 1 | locus YDR069C, strain doa4, stronger effect = lower value 1 | locus YDR101C, strain arx1, stronger effect = lower value 0.999 | locus YDR137W, strain rgp1, stronger effect = lower value 0.983 | locus YDR159W, strain sac3, stronger effect = lower value 0.964 | locus YDR162C, strain NBP2, stronger effect = lower value 1.01 | locus YDR195W, strain ref2 0.965 | locus YDR297W, strain sur2, stronger effect = lower value 1.01 | locus YDR318W, strain mcm21, stronger effect = lower value 1.01 | locus YDR334W, strain swr1, stronger effect = lower value 1.02 | locus YDR335W, strain msn5, stronger effect = lower value 0.984 | locus YDR388W, stronger effect = lower value 1.01 | locus YDR392W, strain spt3, stronger effect = lower value 0.931 | locus YDR502C, strain sam2, stronger effect = lower value 1.03 | locus YEL003W, strain gim4, stronger effect = lower value 1.02 | locus YEL037C, strain rad23, stronger effect = lower value 1.01 | locus YEL061C, strain CIN8 (second series), stronger effect = lower value 1.03 | locus YEL061C, strain CIN8, stronger effect = lower value 1.01 | locus YER015W, strain faa2, stronger effect = lower value 1.01 | locus YER016W, strain bim1, stronger effect = lower value 1.02 | locus YER110C, stronger effect = lower value 1.01 | locus YER111C, strain swi4, stronger effect = lower value 0.989 | locus YER155C, strain BEM2 (second series), stronger effect = lower value 1.06 | locus YER155C, strain BEM2, stronger effect = lower value 0.995 | locus YER167W, strain BCK2, stronger effect = lower value 1.01 | locus YFR010W, strain ubp6, stronger effect = lower value 0.998 | locus YGL078C, strain dbp3, stronger effect = lower value 1.01 | locus YGL086W, strain mad1, stronger effect = lower value 1 | locus YGL167C, strain pmr1, stronger effect = lower value 1 | locus YGL173C, strain kem1, stronger effect = lower value 0.993 | locus YGL227W, strain vid30, stronger effect = lower value 0.986 | locus YGL240W, strain doc1, stronger effect = lower value 1.02 | locus YGL248W, strain PDE1, stronger effect = lower value 1 | locus YGL253W, strain hxk2, stronger effect = lower value 0.926 | locus YGR078C, strain PAC10, stronger effect = lower value 1 | locus YGR135W, strain pre9, stronger effect = lower value 1.03 | locus YGR229C, strain SMI1, stronger effect = lower value 1.02 | locus YGR252W, strain gcn5, stronger effect = lower value 0.999 | locus YHR013C, strain ard1, stronger effect = lower value 0.953 | locus YHR027C, strain rpn1, stronger effect = lower value 1.01 | locus YHR030C, strain SLT2, stronger effect = lower value 1.01 and 0.988 | locus YHR079C, strain IRE1 (second series), stronger effect = lower value 1.01 | locus YHR079C, strain IRE1, stronger effect = lower value 0.976 | locus YHR094C, strain hxt1, stronger effect = lower value 1 | locus YHR129C, strain ARP1, stronger effect = lower value 1 | locus YHR142W, strain chs7, stronger effect = lower value 0.935 | locus YHR200W, strain rpn10, stronger effect = lower value 1.01 | locus YIL066C, strain RNR3, stronger effect = lower value 1.01 | locus YIL073C, strain SPO22, stronger effect = lower value 1.08 | locus YIL125W, strain kgd1, stronger effect = lower value 1 | locus YIR030C, strain dcg1, stronger effect = lower value 1.01 | locus YJL092W, strain hpr5, stronger effect = lower value 1.01 | locus YJL095W, strain BCK1 (second series), stronger effect = lower value 1.01 | locus YJL095W, strain BCK1, stronger effect = lower value 0.988 and 0.991 | locus YJL115W, strain asf1, stronger effect = lower value 1.01 | locus YJL129C, strain trk1, stronger effect = lower value 0.983 | locus YJL134W, strain LCB3, stronger effect = lower value 1.01 | locus YJL154C, strain vps35, stronger effect = lower value 1.02 | locus YJL164C, strain tpk1, stronger effect = lower value 1 | locus YJL166W, strain qcr8, stronger effect = lower value 1.03 | locus YJL168C, strain set2, stronger effect = lower value 1.01 | locus YJL187C, strain SWE1 (second series), stronger effect = lower value 1 | locus YJL187C, strain SWE1, stronger effect = lower value 1.01
